Source: PubChem BioAssay (Tox21)
Records with an inconclusive call do not appear. The source made the active and inactive calls. Unless noted, calls follow the shape of the dose curve; as a rule, active = well fitted curve in the direction sought with a large enough effect in the repeat runs; inconclusive = weak or mixed curves; inactive = no such curve, though single readings can be large; an effect the other way counts as inactive or inconclusive.

How the values were obtained:
[1] = qHTS assay to identify small molecule antagonists of the retinoid acid receptor (RAR) signaling pathway - cell viability counter screen (AID 1159551); also: nearly all actives have a fitted effect of over 35% in size
Summary of the method: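 Seed C3RL4 cells; next day add compound, then retinol to 1 uM final; incubate 6 h at 37 C; add CellTiter-Glo; read luminescence after 30 min at RT.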

[2] = qHTS assay to identify small molecule antagonists of the retinoic acid receptor (RAR) signaling pathway (AID 1159552; also: nearly all actives have a fitted effect of over 50% in size)
Summary of the method: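 Luminescent RARE reporter read-out in C3RL4 cells: 6 hr co-treatment at 37 C of test compounds with retinol at 1 uM final. Cells plated overnight beforehand; luciferase reagent incubated 30 min at room temperature before reading.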

[3] = qHTS assay to identify small molecule agonists of the retinoic acid receptor (RAR) signaling pathway (AID 1159553)
Summary of the method: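 Activation of retinol signaling was monitored via a RARE luciferase reporter in C3RL4 cells. After 6 hr compound treatment at 37 C, detection reagent was added for 30 min at room temperature before luminescence reading.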

[4] = qHTS assay to identify small molecule antagonists of the estrogen related receptor (ERR) signaling pathway from Tox21 library - cell viability counter screen (AID 1224834); also: nearly all actives have a fitted effect of over 30% in size
Summary of the method: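 CellTiter-Fluor fluorescence measured; ERR cells; 17.5 h compound incubation at 37 C; 30 min reagent step.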

[5] = biological target: Luciferin 4-monooxygenase (Photinus pyralis) (UniProt P08659); assay: qHTS assay to identify small molecule inhibitors of firefly luciferase (AID 1224835); also: nearly all actives have a fitted effect of over 25% in size
Chain of Luciferin 4-monooxygenase (Photinus pyralis) (P08659 whole entry, looked up): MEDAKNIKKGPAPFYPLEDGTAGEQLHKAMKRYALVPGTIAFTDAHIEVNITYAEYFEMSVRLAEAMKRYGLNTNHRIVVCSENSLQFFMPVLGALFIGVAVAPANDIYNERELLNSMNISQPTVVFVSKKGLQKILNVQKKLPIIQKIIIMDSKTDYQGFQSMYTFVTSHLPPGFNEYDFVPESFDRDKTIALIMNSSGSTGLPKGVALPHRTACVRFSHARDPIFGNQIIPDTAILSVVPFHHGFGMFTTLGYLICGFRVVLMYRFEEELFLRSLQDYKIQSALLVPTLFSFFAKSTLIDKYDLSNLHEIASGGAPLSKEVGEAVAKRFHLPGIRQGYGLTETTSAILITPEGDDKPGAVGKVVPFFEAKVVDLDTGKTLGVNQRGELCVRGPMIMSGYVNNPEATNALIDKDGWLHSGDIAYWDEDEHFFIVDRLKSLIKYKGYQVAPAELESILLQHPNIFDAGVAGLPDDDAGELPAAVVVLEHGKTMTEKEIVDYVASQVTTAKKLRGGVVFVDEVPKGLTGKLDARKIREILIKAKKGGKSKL
Summary of the method: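 Biochemical qHTS: compounds run as interplate titrations against purified firefly enzyme, with D-luciferin and ATP each at its KM concentration. Light output recorded by CCD imaging.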

[6] = qHTS assay to identify small molecule agonists of the constitutive androstane receptor (CAR) signaling pathway - cell viability counter screen (AID 1224836); also: nearly all actives have a fitted effect of over 45% in size
Summary of the method: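 Cell viability multiplexed with the CAR agonist screen: CellTiter-Fluor fluorescence after 23 hr at 37 C. HepG2-CYP2B6-hCAR cells got compounds at 15 concentrations with PK11195 at 0.75 uM final.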

[7] = qHTS assay to identify small molecule antagonists of the constitutive androstane receptor (CAR) signaling pathway - cell viability counter screen (AID 1224837); also: nearly all actives have a fitted effect of over 45% in size
Summary of the method: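 Using CellTiter-Fluor, viability is scored in HepG2 cells stably carrying hCAR and a 2.2kb CYP2B6 reporter after 23 hr compound exposure across 15 concentrations, with CITCO present at 50 nM.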

[8] = qHTS assay to identify small molecule antagonists of the estrogen related receptor signaling pathway with the pleiotropic PPARgamma coactivator (PGC) from Tox21 10K library - cell viability counter screen (AID 1224840; active = well fitted cell-killing curve with a large enough effect in the repeat runs, not every such curve was filed as active; also: nearly all actives have a fitted effect of over 40% in size)
Summary of the method: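 Here the PGC/ERR cells serve as a cytotoxicity control: they are exposed to compounds for 17.5 hours at 37 C, and live-cell signal is quantified using CellTiter-Fluor fluorescence.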

[9] = biological target: Thyrotropin receptor (Homo sapiens) (UniProt P16473); assay: qHTS assay to identify small molecule agonists of the thyroid stimulating hormone receptor (TSHR) signaling pathway (AID 1224843; calls by dose curve; also: nearly all actives have a fitted effect of over 45% in size)
Chain of Thyrotropin receptor (Homo sapiens) (P16473 whole entry, looked up): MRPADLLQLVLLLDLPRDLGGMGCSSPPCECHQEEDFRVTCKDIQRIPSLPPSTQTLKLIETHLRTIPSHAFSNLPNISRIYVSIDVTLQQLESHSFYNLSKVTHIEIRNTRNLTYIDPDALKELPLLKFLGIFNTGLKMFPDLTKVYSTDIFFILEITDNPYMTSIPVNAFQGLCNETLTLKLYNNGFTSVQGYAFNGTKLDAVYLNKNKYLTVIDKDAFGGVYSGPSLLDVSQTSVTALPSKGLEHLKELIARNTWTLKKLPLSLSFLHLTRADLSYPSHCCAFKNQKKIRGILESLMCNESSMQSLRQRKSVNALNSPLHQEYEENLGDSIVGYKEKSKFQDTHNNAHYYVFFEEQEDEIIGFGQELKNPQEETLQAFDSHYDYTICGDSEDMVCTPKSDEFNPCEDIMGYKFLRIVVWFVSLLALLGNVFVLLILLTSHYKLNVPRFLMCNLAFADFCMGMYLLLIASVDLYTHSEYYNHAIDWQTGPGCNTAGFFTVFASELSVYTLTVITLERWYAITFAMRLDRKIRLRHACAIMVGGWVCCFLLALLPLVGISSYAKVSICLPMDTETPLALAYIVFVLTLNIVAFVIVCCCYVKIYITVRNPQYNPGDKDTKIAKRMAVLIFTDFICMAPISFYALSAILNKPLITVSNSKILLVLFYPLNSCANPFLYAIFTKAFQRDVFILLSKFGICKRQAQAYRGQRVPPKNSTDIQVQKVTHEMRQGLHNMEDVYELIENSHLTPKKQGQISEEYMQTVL
Summary of the method: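 Steps: seed 800 TSHR-HEK293 cells per well; add test compound and hold 30 min at ambient temperature; dispense cAMP-d2 then anti-cAMP cryptate; incubate 1 h at ambient; measure fluorescence intensity.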

[10] = qHTS assay to identify small molecule agonists of the hypoxia (HIF-1) signaling pathway - cell viability counter screen (AID 1224844; calls by dose curve; also: nearly all actives have a fitted effect of over 50% in size)
Summary of the method: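 Multiplexed with the HRE beta-lactamase assay, this viability read used CellTiter-Glo luminescence (30 min, RT) on HRE-bla ME-180 cells treated 17 hrs with compounds in 0.5% dialyzed FBS medium.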

[11] = qHTS assay to identify small molecule agonists of H2AX (AID 1224845; active = well fitted activation curve with a large enough effect in the signal ratio in the repeat runs, not every such curve was filed as active; the % refers to the signal ratio)
Summary of the method: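 Wild-type CHO-K1 cells, plated overnight, exposed 3hr at 37C to 15 concentrations (0.76% DMSO final). Lysed, then HTRF anti-pH2AX (S139) cryptate and anti-H2AX-d2 antibodies, 24 hr room temperature; 665/620 nm emission read.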

[12] = qHTS assay to identify small molecule agonists of the hypoxia (HIF-1) signaling pathway (AID 1224846; active = well fitted activation curve with a large enough effect in the signal ratio in the repeat runs, not every such curve was filed as active; the % refers to the signal ratio)
Summary of the method: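 Hypoxia-pathway activation was scored as increased beta-lactamase from an HRE-controlled reporter in ME-180 cells; plated at 2,000 cells per well with 0.5% dialyzed FBS, they were exposed 17 hrs to compounds and then given CCF4-AM.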

[13] = qHTS assay to identify small molecule agonists of H2AX - cell viability counter screen (AID 1224847; calls by dose curve; also: top concentration of the series differs between compounds; nearly all actives have a fitted effect of over 30% in size)
Summary of the method: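 Counter-screen for viability: CellTiter-Glo ATP luminescence read after 3 h compound treatment (15-point titration, 0.76% DMSO final) of CHO-K1 cells at 37C, with 30 min room-temperature reagent incubation.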

[14] = qHTS RealTime-Glo MT Cell Viability Assay in HepG2 cells - 24 hour (AID 1224867); also: nearly all actives have a fitted effect of over 50% in size
Summary of the method: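 Luminescence read-out: viable HepG2 cells reduce a prosubstrate to a NanoLuc substrate, giving a signal proportional to live cell number. Reads taken at 0, 8, 16, 24, 32 and 40 h of compound exposure at 37 C.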

[15] = qHTS assay to identify small molecule antagonists of the estrogen related receptor signaling pathway with the pleiotropic PPARgamma coactivator (PGC) from Tox21 10K library (AID 1224841; call rule not given here; also: actives are mostly falling curves and most rising ones were filed inactive; nearly all actives have a fitted effect of over 50% in size)
Summary of the method: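 Each well held 2,000 PGC/ERR cells, pre-incubated six hours (37 C, 5% CO2). Test substances in DMSO were added by pin tool and left for 18 h at 37 C before luciferase detection by One-Glo.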

[16] = qHTS assay to identify small molecule agonists of the estrogen related receptor signaling pathway with the pleiotropic PPARgamma coactivator (PGC) from Tox21 10K library (AID 1224842); also: nearly all actives have a fitted effect of over 15% in size
Summary of the method: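 PGC/ERR reporter cell line, 2,000 cells per well, incubated 6 h at 37 C before 23 nL compound in DMSO was added. After 18 h at 37 C, One-Glo luminescence read following 30 min at room temperature.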

[17] = qHTS assay to identify small molecule antagonists of the estrogen related receptor (ERR) signaling pathway from Tox21 library (AID 1224848); also: nearly all actives have a fitted effect of over 50% in size
Summary of the method: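 Luminescent reporter read-out (ONE-Glo) from NTP's ERR cell line after 18 h treatment at 37 C with DMSO-dissolved Tox21 compounds; cells pre-plated 6 h beforehand at 2,000 per well.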

[18] = qHTS assay to identify small molecule agonists of the estrogen related receptor (ERR) signaling pathway from Tox21 library (AID 1224849; calls by dose curve; also: nearly all actives have a fitted effect of over 15% in size); settings: ERR reporter cell line, ONE-Glo luciferase, 18 h; at 92.4 µM (top of the series) unless noted
Summary of the method: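 Six hours post-seeding at 37 C/5% CO2, ERR cells receive DMSO-solubilised compounds; after 18 h at 37 C, ONE-Glo reagent is applied and luminescence recorded.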

[19] = biological target: Nuclear receptor subfamily 1 group I member 3 (Homo sapiens) (UniProt Q14994); assay: qHTS assay to identify small molecule antagonists of the constitutive androstane receptor (CAR) signaling pathway (AID 1224838);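 also: HepG2 cells stably expressing hCAR with CYP2B6 luciferase reporter stimulated by CITCO; nearly all actives have a fitted effect of over 40% in size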
Chain of Nuclear receptor subfamily 1 group I member 3 (Homo sapiens) (Q14994 whole entry, looked up): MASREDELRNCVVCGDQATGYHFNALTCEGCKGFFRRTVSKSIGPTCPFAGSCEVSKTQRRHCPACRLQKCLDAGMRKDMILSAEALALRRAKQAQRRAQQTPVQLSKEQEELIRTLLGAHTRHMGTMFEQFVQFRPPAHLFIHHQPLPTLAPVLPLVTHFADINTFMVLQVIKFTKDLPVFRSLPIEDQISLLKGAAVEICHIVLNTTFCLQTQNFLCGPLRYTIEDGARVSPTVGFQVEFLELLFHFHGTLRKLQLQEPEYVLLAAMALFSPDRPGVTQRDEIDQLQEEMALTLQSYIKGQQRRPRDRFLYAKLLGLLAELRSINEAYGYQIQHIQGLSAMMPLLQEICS
Summary of the method: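 Reporter luminescence was quantified after 24 h exposure of hCAR/CYP2B6-2.2kb double-stable HepG2 cells to compounds at 15 concentrations in the presence of 50 nM CITCO final.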

[20] = biological target: Nuclear receptor subfamily 1 group I member 3 (Homo sapiens) (UniProt Q14994); assay: qHTS assay to identify small molecule agonists of the constitutive androstane receptor (CAR) signaling pathway (AID 1224839);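 also: HepG2 cells stably carrying human CAR and a CYP2B6 luciferase reporter; nearly all actives have a fitted effect of over 15% in size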
Summary of the method: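 Luminescent ONE-Glo read-out after 24 hr, 37 C exposure of double-stable HepG2-CYP2B6-hCAR reporter cells to a 15-point compound series, in the presence of 0.75 uM PK11195 (final).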
% is scaled to controls: 0 for no effect and ±100 for the full control effect.

CC12CCCC=C1C(=O)OC2=O (stereo unspecified)
inactive: outcome [1] | outcome [2] | Potency [3] | outcome [4] | Potency [5] | outcome [6] | outcome [7] | outcome [8] | Potency [9] | outcome [10] | outcome [11] | outcome [12] | outcome [13] | outcome [14]

CC(C)(C)OC=O
inactive: outcome [1] | outcome [2] | Potency [3] | outcome [4] | Potency [5] | outcome [6] | outcome [7] | outcome [8] | Potency [9] | outcome [10] | outcome [11] | outcome [12] | outcome [13] | outcome [14]

CC(=O)SC[C@@H](C)C(=O)N1CCC[C@H]1C(=O)N[C@@H](Cc1ccccc1)C(=O)O
inactive: outcome [1] | outcome [2] | Potency [3] | outcome [4] | Potency [5] | outcome [6] | outcome [7] | outcome [8] | Potency [15] | Potency [16] | Potency [9] | outcome [10] | outcome [11] | outcome [12] | outcome [13] | outcome [17] | activity change, positive = activation [18] 7.31% [at 42.5 µM] | outcome [14]

C=CCCCCCCCCOC(C)=O
inactive: outcome [1] | outcome [2] | Potency [3] | outcome [4] | Potency [5] | outcome [6] | outcome [7] | outcome [8] | Potency [15] | Potency [16] | outcome [10] | outcome [11] | outcome [12] | outcome [17] | activity change, positive = activation [18] 7.36% | outcome [14]

C=CC(=O)CC
inactive: outcome [1] | outcome [2] | Potency [3] | outcome [4] | Potency [5] | outcome [6] | outcome [7] | outcome [8] | Potency [15] | Potency [16] | Potency [9] | outcome [10] | outcome [11] | outcome [13] | outcome [17] | activity change, positive = activation [18] -1.79% | outcome [14]

O=S(=O)(O)CC(O)CCl (stereo unspecified)
inactive: outcome [1] | outcome [2] | Potency [3] | outcome [4] | Potency [5] | outcome [6] | outcome [7] | outcome [19] | Potency [20] | outcome [8] | outcome [11] | outcome [12] | outcome [13] | outcome [14]

CCN(CC)CC(=O)Oc1ccc(NC(C)=O)cc1
inactive: outcome [1] | outcome [2] | Potency [3] | outcome [4] | Potency [5] | outcome [6] | outcome [7] | Potency [20] | outcome [8] | Potency [9] | outcome [10] | outcome [11] | outcome [13] | outcome [14]

Cc1ccc(O)c(C(=O)c2ccccc2)c1
inactive: outcome [1] | outcome [2] | Potency [3] | outcome [4] | Potency [5] | outcome [6] | outcome [7] | outcome [19] | outcome [8] | Potency [15] | Potency [9] | outcome [10] | outcome [11] | outcome [12] | outcome [17] | activity change, positive = activation [18] -3.28% | outcome [14]

Cc1cc(=O)oc2cc(O[C@@H]3SC[C@@H](O)[C@H](O)[C@H]3O)ccc12
inactive: outcome [1] | outcome [2] | Potency [3] | outcome [4] | Potency [5] | outcome [6] | outcome [7] | outcome [19] | outcome [8] | Potency [9] | outcome [11] | outcome [12] | outcome [14]

CCO[Si](CC(C)C)(OCC)OCC
inactive: outcome [1] | outcome [2] | Potency [3] | outcome [4] | Potency [5] | outcome [6] | outcome [7] | outcome [8] | Potency [15] | Potency [16] | outcome [11] | outcome [13] | activity change, positive = activation [18] -27.2% | outcome [14]

CCN1CCN(C(=O)N[C@@H](C(=O)N[C@@H]2C(=O)N3[C@@H]2SC(C)(C)[C@H]3C(=O)O)c2ccccc2)C(=O)C1=O
inactive: outcome [1] | outcome [2] | Potency [3] | outcome [4] | Potency [5] | outcome [6] | outcome [7] | outcome [8] | Potency [15] | Potency [16] | Potency [9] | outcome [11] | outcome [13] | outcome [17] | activity change, positive = activation [18] 8.89% [at 42.5 µM] | outcome [14]

C=CC(=O)OCC[N+](C)(C)C
inactive: outcome [1] | outcome [2] | Potency [3] | outcome [4] | Potency [5] | outcome [6] | outcome [7] | outcome [8] | Potency [9] | outcome [10] | outcome [11] | outcome [12] | outcome [13] | outcome [14]

COCCCOc1cc(C[C@@H](C[C@H](N)[C@@H](O)C[C@H](C(=O)NCC(C)(C)C(N)=O)C(C)C)C(C)C)ccc1OC
inactive: outcome [1] | outcome [2] | Potency [3] | outcome [4] | Potency [5] | outcome [6] | outcome [7] | outcome [8] | Potency [9] | outcome [10] | outcome [11] | outcome [12] | outcome [13] | outcome [14]

N=C(N)N1CCc2ccccc2C1
inactive: activity change, negative = cytotoxicity [1] -0.951% [at 8.39 µM] | activity, negative = inhibition [2] -2.43% [at 8.39 µM] | activation [3] -0.224% [at 8.36 µM] | viability change, negative = cytotoxic [4] 2.84% [at 8.39 µM] | activity change, negative = inhibition [5] -2.87% [at 10.5 µM] | viability change, negative = cytotoxic [6] -1.33% [at 8.39 µM] | activity change, negative = cytotoxicity [7] 1.11% [at 8.39 µM] | viability change, negative = cytotoxic [8] -0.866% [at 8.39 µM] | activation [16] 0.335% [at 8.39 µM] | activation [9] -1.09% [at 8.39 µM] | activity change, negative = cytotoxicity [10] 5.71% [at 6.97 µM] | activation (H2AX phosphorylation) [11] 0.461% [at 14 µM] | activity change, negative = cytotoxicity [13] 1.46% [at 14 µM] | activity, negative = inhibition [17] 3.19% [at 8.39 µM] | activity change, positive = activation [18] 1.78% [at 8.39 µM] | activity change, negative = cytotoxicity [14] -0.623% [at 6.97 µM]
